Compound activity as filed in PubChem.
Shown are actives, neighbours in structure and some others; about 4.1% of the full set was active somewhere.
hgDAF-12 ag: hgDAF-12 agonism, primary luciferase screen | HEK293 GAL4-hgDAF12 UAS-luciferase reporter, agonist luminescence; normalized to butyrate control | 370,000 tested, 1.8% active | activation, % at 6.8 µM | AID 687014;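 active = activation above a cutoff set at the mean of all screened compounds plus 3 SD, cut at about 10% in these data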;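 also: 0% = DMSO wells and 100% = sodium butyrate wells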
DAX1 inh-1: NR0B1 (DAX1) inhibition. P51843. inhibition, % at 6.75 µM. 340,000 tested, 0.99% active. HEK293 Gal4-DAX1 luciferase reporter, luminescence;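 active = inhibition above the mean over all tested compounds plus 3 SD, cut at about 4.2% in these data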;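 also: 0% = DAX1-transfected cells with DMSO and 100% = empty-vector control cells with DMSO; inhibition shows as a rise in luminescence from relieved DAX1 repression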
Target sequence (P51843 207-470 limits assumed): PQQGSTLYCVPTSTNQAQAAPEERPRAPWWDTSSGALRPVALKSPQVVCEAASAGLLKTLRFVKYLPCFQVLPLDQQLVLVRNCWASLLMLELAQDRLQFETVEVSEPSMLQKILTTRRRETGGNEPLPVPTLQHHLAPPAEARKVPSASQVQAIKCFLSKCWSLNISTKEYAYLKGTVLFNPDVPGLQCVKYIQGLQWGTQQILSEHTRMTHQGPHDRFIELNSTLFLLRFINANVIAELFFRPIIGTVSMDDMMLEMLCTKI
ssDAF-12 act: activates DAF-12 receptor from parasite S. stercoralis | 370,000 tested, 1% active | activation, % at 6.8 µM | HEK293 ssDAF-12/GRIP1 lit1-tk-luc reporter, luminescence; % of 3 µM dafachronic acid response;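 active = activation above the mean over all tested compounds plus 3 SD, cut at about 0.9% in these data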;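 also: 0% = DMSO-only wells and 100% = 3 µM delta7-dafachronic acid wells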
hcDAF-12 act: activators of H. contortus DAF-12 nuclear receptor; HEK293 hcDAF-12 lit1-tk-luc reporter, luminescence; 0% DMSO, 100% Δ7-dafachronic acid; activation, % at 6.8 µM; 370,000 tested, 1.4% active;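 active = activation above the mean of all tested compounds plus 3 SD, cut at about 5.5% in these data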;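 also: 100% = response to 3 µM Δ7-dafachronic acid high control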
DAX1 inh-2: blocks DAX1 repression of SF-1 activated StAR promoter; HEK293T StAR-luciferase reporter, SF-1/DAX-1 repression relief; inhibition, % at 6.8 µM; 370,000 tested, 1.1% active; AID 652010;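 active = inhibition above the mean over all tested compounds plus 3 SD, cut at about 3.6% in these data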;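 also: 0% = DAX-1 cells with DMSO and 100% = cells lacking DAX-1 with DMSO; higher inhibition means more luminescence from relief of DAX-1 repression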
* = called active by the depositor; . = not tested or not shown.

SMILES	hgDAF-12 ag	DAX1 inh-1	ssDAF-12 act	hcDAF-12 act	DAX1 inh-2
COc1cc(OC)cc(C(=O)NC(=S)N2CCCCC2c2cccnc2)c1 (stereo not given)	-2.4	3.9	-1.4	-0.3	0.9
Nc1nc2n(n1)C(=O)CC(c1ccccc1)N2 (stereo not given)	-6.1	0.0	-1.5	-0.6	3.7*
Cc1ccc(NC(=O)c2cc(-c3ccc(F)cc3)on2)cc1C	1.1	6.1*	-1.6	-1.7	0.1
C[C@@H]1CN([C@@H](C)CO)C(=O)c2cc(N(C)C)ccc2O[C@@H]1CN(C)Cc1ccncc1	1.7	1.2	1.3*	-1.1	0.2
COCCCNc1oc(/C=C/c2ccccc2)nc1C#N	11.7*	2.8	0.3	4.7	2.5
N#Cc1nc(Cc2ccccc2)oc1N1CCCC1	2.4	6.2*	-1.0	-1.2	0.5
COc1ccc2c(c1)CCCN2C(=O)C1CCCN(S(=O)(=O)c2ccccc2)C1 (stereo not given)	-2.7	.	-1.2	-4.3	-1.4
CCOC(=O)C1=CC[C@H]2c3c(c4ccccc4n3C)C(=O)C1N2Cc1ccccc1	-2.7	0.1	-1.0	-0.4	-0.3
CCOC(=O)c1cccnc1SCc1cc(=O)n2ccccc2n1	3.4	-0.2	2.1*	4.0	1.7
O=C(COc1ccc([N+](=O)[O-])cc1Cl)N1CCc2ccccc21	8.8	1.1	0.8	4.9	4.4*
O=C(NCCc1c[nH]c2ccccc12)c1cccnc1	2.0	3.8	1.9*	2.6	1.1
C[C@@H]1C(=O)N2N=Cc3cc4ccccc4cc3[C@H]2N2N=Cc3cc4ccccc4cc3[C@@H]12	-7.4	.	-1.6	-2.1	-2.5
CCOC(=O)c1sc(NCc2ccco2)c(-c2nc3ccccc3s2)c1N	4.0	1.0	0.2	6.2*	0.4
O=C(C=Cc1ccc(OCc2ccccc2)cc1)c1c(F)cccc1F	0.7	.	-0.8	1.1	-0.3
CN(C)c1ccc(C(=O)N/N=C/c2ccccn2)cc1	11.8*	0.3	-0.3	1.2	3.6*
C#CCNC(=O)C[C@H]1C[C@@]2(C(=O)OC)C(=C[C@H](COCc3ccccc3)O[C@@H]2C)N(CCC2=CCCCC2)C1=O	-2.3	.	-1.2	-1.2	-0.3
COC(=O)C1=C(C)N(C)C(=NCc2cccc(C(F)(F)F)c2)NC1c1ccc(C(F)(F)F)cc1 (stereo not given)	4.5	.	-0.9	-1.9	-0.4
COc1ccc(-c2cn3c(C)c(C(=O)NCCN4CCOCC4)sc3n2)cc1	0.9	-2.1	-0.7	4.9	-0.2
N#C/C(=C\c1ccc(-c2ccc(C(=O)O)cc2)o1)C(=O)NCC1CCCO1 (stereo not given)	.	0.8	.	.	.
Cc1nc2ccc(NC(=O)c3ccc(F)cc3Cl)cc2c(=O)[nH]1	-0.4	.	-1.2	-3.0	-1.3
COc1ccc(N=C(N)NC(=O)OCc2ccccc2)cc1	4.4	.	0.6	3.5	3.5
O=C(O)c1ccc(C=Nn2c(-c3ccc(F)cc3)n[nH]c2=S)cc1	5.5	.	-1.5	-1.8	-0.6
COC(=O)[C@@]12C[C@@H](CC(=O)NCCC(C)C)C(=O)N(CCc3ccc(OC)c(OC)c3)C1=CCC(C)(C)C2	0.5	.	-1.2	-2.1	4.4*
Cc1ccc(NC(=O)CCNS(=O)(=O)c2ccc3c(c2)oc(=O)n3C)cc1	2.1	0.2	-0.7	0.5	0.7
Cc1ccc(Cc2c(-c3cccc(Cl)c3)nc3c4ccccc4ccn23)cc1	4.4	.	0.3	4.3	1.1
SMILES	hgDAF-12 ag	DAX1 inh-1	ssDAF-12 act	hcDAF-12 act	DAX1 inh-2
CN(C)S(=O)(=O)c1ccc(C(=O)OCCCN=C2NS(=O)(=O)c3ccccc32)cc1	0.8	4.4*	-1.3	-1.5	-0.9
COc1cccc(N=Nc2ccc3ccccc3c2O)c1	9.8	3.6	1.6*	3.7	1.7
Cc1nn(-c2ccccc2)c(N)c1C1(O)C(=O)N(C)c2ccccc21 (stereo not given)	-0.1	-1.0	-1.1	1.2	-0.1
CCCCc1nc2cc(C(=O)N(C)CCc3cn[nH]c3)ccc2o1	2.5	0.1	-1.2	-0.3	-0.1
CC(C)CCNC(=O)C1CCCN(C(=O)c2ccc3c(c2)NC(=O)CS3)C1 (stereo not given)	-4.5	.	-1.1	-0.8	-1.2
O=C1CS/C(=N/N=C/c2c[nH]c3ccccc23)N1	0.6	.	-0.9	0.6	0.3
O=C(NNC(=O)c1ccc2nc[nH]c2c1)c1ccccc1	-0.7	-0.1	-1.6	-1.1	-0.1
CCN(CC)C(=O)c1cc(-c2ccc(Br)cc2)on1	10.8*	2.2	0.9*	0.9	2.2
CN(C)C(CNC(=O)CCCc1c[nH]c2ccccc12)c1ccco1 (stereo not given)	1.1	5.8*	-1.8	-2.2	0.1
CN(CCOc1ccc(Cl)cc1)CC(O)c1ccccc1 (stereo not given)	1.4	4.3*	-0.6	0.5	0.0
Nc1nc(CSc2n[nH]c(-c3ccccc3)n2)nc(Nc2ccccc2)n1	-4.4	-0.4	-1.7	-2.6	-0.6
N/C(=N\OC(=O)c1ccc(Br)cc1)c1ccccc1	11.9*	0.5	0.0	3.1	2.6
O=C1C2C3CCC(O3)C2C(=O)N1c1cccc(O)c1 (stereo not given)	5.0	-1.1	0.9*	3.9	0.3
Cc1cccc(NC(=O)/C=C/c2cccs2)n1	12.9*	1.0	-0.4	6.2*	3.1
CCOc1ccc(NC(=S)NCc2ccc3c(c2)OCO3)cc1	0.1	5.5*	-0.4	0.2	-0.1
NNC(=O)c1ccc(Cn2cc(Br)cn2)o1	2.8	4.5*	-0.9	-0.9	-0.1
Cc1cc(=O)[nH]c(-c2ccccc2O)n1	.	0.5	.	.	.
CCN(CC)C(=O)C(=O)Nc1ccc(OCc2ccccc2)cc1	12.0*	0.5	-1.0	-1.2	0.1
Cc1ccc(-n2nc(C)c(=O)c(-c3ccccc3)c2NC(=O)c2cccs2)cc1	0.3	5.5*	-0.9	-2.3	-0.2
CC(C)C[C@H]1COc2cc(Br)ccc2S(=O)(=O)N1Cc1cn(CCC2OCCCO2)nn1	-1.6	.	-0.8	-2.9	0.7
O=C(CCn1nnc(-c2cccs2)n1)N1CCCCC1	4.6	.	-0.6	-1.0	1.6
CCCCOCC1CN(CCCC)S(=O)(=O)c2c(NCc3cc(OC)c(OC)c(OC)c3)cccc2O1 (stereo not given)	-2.8	.	-1.9	-2.3	-1.3
CCOC(=O)c1cn(Cc2ccc(C)cc2)nn1	-2.3	-1.2	-0.6	5.8*	-0.5
CCOC(=O)COn1c(=O)c(-c2ccc(F)cc2)[n+]([O-])c2ccccc21	0.5	1.4	-0.9	-0.8	0.5
Cc1nc(NCc2ccco2)c2c(C)c(C)sc2n1	-8.0	-2.9	-2.6	-4.0	-2.7
CCCN1C(=O)C(NC(=O)c2ccncc2)(C(F)(F)F)C2=C1CC(C)(C)CC2=O (stereo not given)	1.6	-0.6	0.9*	3.6	0.2
CCCCCC1CCC(c2ccc(/C(N)=N/O)cc2)CC1 (stereo not given)	-2.3	5.5*	-1.2	1.4	-0.1
CCn1c(SCC(=O)c2ccc(-c3ccccc3)cc2)nnc1-c1ccccc1OC	-3.2	.	-1.7	-1.6	-1.0
COc1ccccc1Cc1c(-c2ccc(F)cc2)nc2c3ccccc3ccn12	4.5	.	0.5	5.8*	-0.4
Oc1ccccc1C=NN1CCN(Cc2ccccc2)CC1	6.4	.	-1.0	-1.5	-0.8
